Reference: PMC4552634, “A New Set of Chemical Starting Points with Plasmodium falciparum Transmission-Blocking Potential for Antimalarial Drug Discovery” (PLoS ONE, 2015)
Among all 13,000 compounds or so, about 3,200 (25%) showed an effect of 50% or more. The list shows a part of the results.

The compounds below were run on P. falciparum stage V gametocytes. Details: 48 h, 5 µM; inhibitor.
Parameters: BacTiter-Glo ATP luminescence viability of purified stage V gametocytes in 384-well plates, per cent inhibition versus DMSO
In the case of `COc1cc(Nc2ccnc3ccc(C(C)(C)C)cc23)cc(OC)c1OC` [TCMDC-138886], the “% Inhibition” value is reported as -36.54%. With `COc1ccc(-c2cccc(NC(=O)c3ccc(Cl)cc3)c2)cc1CN(C)CCN(C)C` [TCMDC-132605] the “% Inhibition” value was -10.06%. For `CCOc1cc(C(=O)NC2CCN(Cc3ccccc3)CC2)ccc1-c1nc2cc(Cl)c(F)cc2[nH]1` [TCMDC-140096], the “% Inhibition” value was -27.97%. `O=C(C=Cc1ccc(F)c(Br)c1)N1CCC(CN2CCC(c3c[nH]c4ccccc34)CC2)CC1` [TCMDC-139914] was tested, and the “% Inhibition” value was -25.75%. `COc1cc2nc(N3CCC(CCCC4CCNCC4)CC3)nc(NCc3ccccn3)c2cc1OC` [TCMDC-138494] was tested, and the “% Inhibition” value was 104%. With `CCOC(=O)c1cccc(NC(=O)Nc2cc(C)nc3ccccc23)c1` [TCMDC-138957] the “% Inhibition” value was -2.163%. In the case of `FC(F)(F)c1ccc(CSc2ccc3nnc(-c4ccccn4)n3n2)cc1` [TCMDC-125344], the “% Inhibition” value is reported as 51.34%. For `O=C(NC1CCN(Cc2ccccc2)CC1)c1cc(-c2ccncc2)nc2ccc(Cl)cc12` [TCMDC-124995], the “% Inhibition” value was 9.958%. In the case of `CC(=O)Oc1c(C2CCN(CCCCNC(=O)c3ccc(NC(=O)c4ccc(Cl)cc4)cc3)CC2)ccc2ccccc12` [TCMDC-138657], the “% Inhibition” value is reported as 89.12%. With `O=C(Nc1ccccc1)N(Cc1ccc(-c2cccc(CNCc3ccc4c(c3)OCO4)c2)cc1)C1CCN(Cc2ccccc2)CC1` [TCMDC-140603] the “% Inhibition” value was 101.1%. With `N=C(N)Nc1nc(-c2ccc(NC(=O)Nc3cccc(-c4csc(NC(=N)N)n4)c3)cc2)cs1` [TCMDC-139559] the “% Inhibition” value was 111.8%. In the case of `O=C1COc2ccccc2N1CCN1CCC(NCc2ccc(-c3cccs3)cc2)CC1` [TCMDC-135135], the “% Inhibition” value is reported as -33.37%. With `O=C(Nc1cccc(CN2CCCN(Cc3cccc(O)c3)CC2)c1)c1ccc(Cl)c(Cl)c1` [TCMDC-141831] the “% Inhibition” value was -42.16%. For `CCN(CC)CCCNc1nccc(N(C)c2ccc(NC(=O)Nc3cc(C(F)(F)F)ccc3F)cc2)n1` [TCMDC-141634], the “% Inhibition” value was 97.67%. With `C=CC12CCN(CC1)C(C(O)c1ccnc3ccc(OC)cc13)C2` (stereo not drawn) [TCMDC-124047] the “% Inhibition” value was -22.19%. For `Cn1cnc(CCNC(=O)c2ccc(-c3ccc(-c4nc5cc(C(F)(F)F)ccc5[nH]4)s3)cc2)c1` [TCMDC-132500], the “% Inhibition” value was -12.71%. For `CCc1nn2c(Nc3ccncc3)cc(C)nc2c1-c1ccccc1` [TCMDC-124917], the “% Inhibition” value was 106.8%. `c1ccc(Oc2ccc(Nc3nncc4ccccc34)cc2)cc1` [TCMDC-137229] was tested, and the “% Inhibition” value was 25.45%. With `COc1ccc(CCN2CCC(CN(C)Cc3cnn(-c4ccccc4)c3)CC2)cc1` [TCMDC-124632] the “% Inhibition” value was -8.037%. In the case of `CC1(C)N=C(N)N=C(N)N1OCCCOc1cccc2ccccc12` [TCMDC-131626], the “% Inhibition” value is reported as 30.73%. For `COc1ccc2nccc(CCC3(O)CCC(NCc4cc5c(cc4F)SCC(=O)N5)CC3)c2c1` (stereo not drawn) [TCMDC-141917], the “% Inhibition” value was 62.44%. For `COC(=O)c1ccc2nc(-c3ccc(C(=O)NCc4ccc(Cl)c(Cl)c4)cc3)[nH]c2c1` [TCMDC-140445], the “% Inhibition” value was 73.87%. `CCOC(=O)c1ccc(OCc2ccc(-c3ccccc3)cc2)cc1` [TCMDC-131397] was tested, and the “% Inhibition” value was 4.826%. In the case of `Cc1cc(CN2CC[C@H](NC(=O)c3ccc(Cl)c(Cl)c3)C2)ccc1OCCN1CCCC1` [TCMDC-140279], the “% Inhibition” value is reported as -2.29%. `O=C(Nc1cccc(CN2CCCN(Cc3ccccc3)CC2)c1)c1ccc(-c2ccccc2)cc1` [TCMDC-134589] was tested, and the “% Inhibition” value was -25.71%. For `COc1ccc2cc(-c3nc(-c4c(Cl)cccc4Cl)[nH]c3-c3ccnc(NCCC4CCCN4C)c3)ccc2c1` (stereo not shown) [TCMDC-141248], the “% Inhibition” value was 70.07%. With `CN(C)CCNC(=O)c1ccc(-c2ccc3c(Nc4ccccc4)c(C(N)=O)cnc3c2)cc1` [TCMDC-138672] the “% Inhibition” value was 14.13%. `COc1cc(CCCON2C(N)=NC(N)=NC2(C)C)cc(OC)c1OC` [TCMDC-131726] was tested, and the “% Inhibition” value was 7.417%. `COc1ccc2nccc([C@@H](O)CN3CCC(NCc4cc5ccccc5o4)CC3)c2c1` [TCMDC-140521] was tested, and the “% Inhibition” value was 12.09%. With `CCCCN1CCN(Cc2cccc(NC(=O)c3ccc(Cl)c(Cl)c3)c2)CC1` [TCMDC-134615] the “% Inhibition” value was -27.06%. For `CCCNCc1c(O)ccc2c(CNCCC)c(O)ccc12` [TCMDC-137593], the “% Inhibition” value was -47.95%. With `COc1ccc2nccc([C@@H](O)CN3CCC(NC(=O)C(c4cccs4)N4CCN(c5ccc(F)cc5)CC4)CC3)c2c1` (stereo partly shown) [TCMDC-141100] the “% Inhibition” value was 25.13%. For `CN(C)CCOc1cc(NC(=O)Nc2ccc(Oc3ccccc3)cc2)ccc1I` [TCMDC-139113], the “% Inhibition” value was -27.54%. `Cc1ccc(CCOCCCCCNCC(O)c2cc(Cl)c(N)c(Cl)c2)cc1` (stereo not drawn) [TCMDC-132077] was tested, and the “% Inhibition” value was 0.6115%. For `CNC(=O)C(NC(=O)c1ccccc1C(=O)OC)c1ccccc1` (stereo not shown) [TCMDC-137226], the “% Inhibition” value was 6.158%. In the case of `CCOc1ccc(Nc2ccc3nonc3c2S(=O)(=O)Nc2ccc(OCC)cc2)cc1` [TCMDC-138325], the “% Inhibition” value is reported as -11.05%. For `CCCCNCc1ccc(-c2nc(CN(CCCN3CCN(C)CC3)C(=O)Nc3cccc(Cl)c3)cs2)cc1` [TCMDC-141637], the “% Inhibition” value was 88.1%. In the case of `O=C(/C=C/c1ccc(Cl)c(Cl)c1)NCCCCCN1CCC(NC(=O)c2cccc(Cl)c2)CC1` [TCMDC-135868], the “% Inhibition” value is reported as 49.83%. `CC(Cc1ccc(OCCCCOc2ccccc2)cc1)NCCc1ccccc1Cl` (stereo not shown) [TCMDC-140019] was tested, and the “% Inhibition” value was 97.11%. With `CS(=O)(=O)c1cccc(-c2cnc3[nH]cc(-c4cccc(CCN)c4)c3c2)c1` [TCMDC-136307] the “% Inhibition” value was 108.4%. With `Cc1csc2nc(C(C)c3ccc(NC(=O)c4cccs4)cc3)oc(=O)c12` (stereo not shown) [TCMDC-139034] the “% Inhibition” value was 5.722%. In the case of `O=C(NC1CCC(CCN2Cc3cccc(F)c3C2)CC1)c1cccc(-c2cccnc2)c1` (stereo not shown) [TCMDC-139623], the “% Inhibition” value is reported as -21.05%. In the case of `Clc1ccc(-c2cc(-c3csc(NCCN4CCCCC4)n3)on2)cc1` [TCMDC-140321], the “% Inhibition” value is reported as -2.378%. For `CN(C)c1ccc(/C=C2\S/C(=N\c3ccccc3)N(c3ccccc3)C2=O)cc1[N+](=O)[O-]` [TCMDC-124086], the “% Inhibition” value was -8.825%. `Cc1cccc2nc(-c3cccc(-c4cccc(CNCCNC(=O)c5ccnn5C)c4)c3)[nH]c12.O=C(O)C(F)(F)F` [TCMDC-133005] was tested, and the “% Inhibition” value was -4.375%. In the case of `O=C(/C=C/c1ccc(Cl)c(Cl)c1)NCCCCCN1CC[C@H](NC(=O)/C=C/c2ccccc2)C1` [TCMDC-139561], the “% Inhibition” value is reported as -7.699%. For `O=C(NCc1cccc2ccccc12)C(c1cc2ccccc2o1)N1CCN(C(c2ccccc2)c2ccccc2)CC1` (stereo not shown) [TCMDC-141007], the “% Inhibition” value was 25.05%. In the case of `Cc1cc(NC(=O)c2cc(S(=O)(=O)N3CCCCC3)ccc2C)no1` [TCMDC-124530], the “% Inhibition” value is reported as 23.56%. In the case of `c1ccc2c(c1)CN(CC1CCOCC1)CC1(CCN(Cc3c[nH]c4cnccc34)CC1)O2` [TCMDC-133380], the “% Inhibition” value is reported as 13.86%. `O=C(Nc1ccc([N+](=O)[O-])cc1)Nc1cc(C(F)(F)F)ccc1F` [TCMDC-124367] was tested, and the “% Inhibition” value was -37.77%. With `O=C(NC1CCCCCC1)[C@@H]1CCCN1C(=O)c1ccc(O)c(-c2ccc(Cl)c(Cl)c2)c1` [TCMDC-140843] the “% Inhibition” value was 28.6%. With `COc1ccc(CN2CCC(CNCC(c3ccccc3)c3ccccc3)CC2)cc1` [TCMDC-141342] the “% Inhibition” value was 89.13%. With `CN(C)C(=O)CC(=O)NCc1cccc(Cl)c1` [TCMDC-131747] the “% Inhibition” value was 5.736%. With `COC(=O)c1cccc(CNCc2cccc(-c3cccc(-c4nc5cc(C(F)(F)F)ccc5[nH]4)c3)c2)c1.O=C(O)C(F)(F)F` [TCMDC-132949] the “% Inhibition” value was 2.495%. `COc1cc2nc(SCC(C)C)n(CCCn3ccnc3)c(=N)c2cc1OC` [TCMDC-125667] was tested, and the “% Inhibition” value was 47.91%. With `CN(C)C(=S)N=Nc1c(O)[nH]c2ccccc12` [TCMDC-124262] the “% Inhibition” value was -39.06%. With `Cc1ccc2[nH]ncc2c1N(CC1CCCCC1)c1ccnc(Nc2ccc(OCC(O)CN3CC=CCC3)cc2)n1` (stereo not drawn) [TCMDC-138794] the “% Inhibition” value was 108.6%. With `COc1ccccc1C1CCN(CCCCNC(=O)c2ccc(NC(=O)c3ccc(Cl)cc3)cc2)CC1` [TCMDC-138239] the “% Inhibition” value was 21.16%. In the case of `O=C(O)CCCN1CCCC(=C(c2ccccc2)c2ccccc2)C1` [TCMDC-141969], the “% Inhibition” value is reported as -38.14%. `CCCCN(C)CC#Cc1ccc(-c2ccc3[nH]c(C)c(Br)c(=O)c3c2)cn1` [TCMDC-136285] was tested, and the “% Inhibition” value was 11.41%. `O=C(/C=C/c1ccc(Cl)c(Cl)c1)NCCCCCN1CCCC(CNS(=O)(=O)c2ccc(F)cc2)C1` (stereo not drawn) [TCMDC-139596] was tested, and the “% Inhibition” value was 59.41%. In the case of `COc1cc2nc(NCCCO)nc(Nc3ccc(Oc4ccccc4)cc3)c2cc1OC` [TCMDC-138255], the “% Inhibition” value is reported as 110.2%. With `O=c1cc(NCCCNCc2cccc(I)c2)[nH]c2ccccc12` [TCMDC-139414] the “% Inhibition” value was -42.93%. `CN(C)CCN(Cc1ccccc1-c1ccc(CNCCc2ccccc2)cc1)C(=O)c1ccccc1` [TCMDC-140532] was tested, and the “% Inhibition” value was 112.9%.
